Source: PubChem BioAssay AID651814 (National Center for Advancing Translational Sciences (NCATS), 2012)
Screen size: about 2,100 compounds; about 590 (28%) were called active. Roughly 42% stayed inconclusive and do not appear here. Some of the results follow. A number with no mark means an inactive call. Calls come from the whole dose curve; as a rule, active = well fitted inhibition curve with a large enough effect; inconclusive = small, poorly fitted or top-dose-only effect; inactive = flat fitted curve, though single readings scatter.

Molecular target: DNA dC->dU-editing enzyme APOBEC-3F (Homo sapiens) (UniProt Q8IUX4)
Sequence (Q8IUX4 whole entry, looked up): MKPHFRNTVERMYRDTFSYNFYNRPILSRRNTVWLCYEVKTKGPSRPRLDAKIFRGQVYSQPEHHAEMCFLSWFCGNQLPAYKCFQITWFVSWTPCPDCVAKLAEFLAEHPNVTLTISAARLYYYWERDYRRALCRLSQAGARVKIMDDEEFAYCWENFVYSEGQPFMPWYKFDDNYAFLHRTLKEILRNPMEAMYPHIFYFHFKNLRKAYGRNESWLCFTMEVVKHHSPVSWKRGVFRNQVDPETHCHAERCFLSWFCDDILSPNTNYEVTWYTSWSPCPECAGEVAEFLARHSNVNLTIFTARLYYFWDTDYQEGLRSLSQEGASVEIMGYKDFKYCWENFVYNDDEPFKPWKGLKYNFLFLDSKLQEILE
Assay: qHTS for inhibitors of Vif-A3F interactions: Cherry picks; note: nearly all actives have a fitted effect of over 70% in size;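 for max response: % of control where 0% means no effect; active compounds raise eYFP fluorescence by blocking Vif-driven A3F loss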
Settings: HeLa A3F-eYFP + Vif (tagged APOBEC3F with the HIV-1 protein that degrades it), eYFP fluorescence, 24 h
Summary of the method: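 HeLa cells stably expressing A3F-eYFP plus Vif, cultured overnight, then exposed to compounds at several concentrations for 24 h at 37 deg C. Reduced Vif-driven degradation read as rising eYFP fluorescence (488 nm ex/500-530 nm em) by laser-scanning cytometry; MG132 as positive control.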
Potency is the fitted concentration of half-maximal effect.

Row | Structure (SMILES) | max response | Potency
1 | O=C(NC(=S)Nc1ccccc1N1CCCCC1)c1ccccc1 | -2.38% | –
2 | C[n+]1ccc(/C=C/c2c[nH]c3ccc(F)cc23)cc1 | – | 16.4 µM (active)
3 | CC(C)NC(=S)N/N=C1\CCCCc2ccccc21 | 2.14% | –
4 | Cc1ccc(SC2=C(Sc3ccc(C)cc3)C(=O)c3ccccc3C2=O)cc1 | – | 20.6 µM (active)
5 | O=C(Nc1cc(Cl)ccc1-n1cncn1)c1ccc([N+](=O)[O-])s1 | – | 15.8 µM (active)
6 | CCN(CC)C(=O)Cn1c(=O)n(-c2ccccc2)c(=O)c2c3c(sc21)CCC3 | 1.37% | –
7 | Cc1ccc(NC(=O)c2ccc(NCCCN3CCC(C)CC3)c([N+](=O)[O-])c2)cc1F | -24% | –
8 | CCCN1C(=O)S/C(=C\c2ccc(N3CCOCC3)o2)C1=O | – | 2.8 µM (active)
9 | Cc1cccc2[nH]cc(/C=C3/C=Nc4ccccc43)c12 | – | 23.1 µM (active)
10 | CCC[N+](C)(C)c1ccc(/C=C/c2ccncc2)cc1 | – | 2.31 µM (active)
11 | CC1Cc2cc(S(=O)(=O)CCC(=O)NCc3ccc(Cl)cc3)ccc2N1C(=O)C1CC1 (stereo not given) | -29.5% | –
12 | Cc1ccc(C)c2nc3sc(C(=O)N4CCOCC4)c(N)c3cc12 | – | 12.5 µM (active)
13 | CCCN(C(=O)CSc1n[nH]c(-c2ccc(OC)cc2)n1)c1c(N)n(Cc2ccccc2)c(=O)[nH]c1=O | -13.7% | –
14 | C=CCN1C(=O)/C(=C2/Sc3ccc(OC)cc3N2CC)SC1=S | – | 9.2 µM (active)
15 | O=C(O)c1cc(-c2ccc(/C=C3/SC(=S)N(Cc4ccccc4)C3=O)o2)ccc1Cl | – | 13 µM (active)
16 | C/C(=N/Nc1ccc([N+](=O)[O-])cc1)c1c[nH]c2ccccc12 | – | 9.2 µM (active)
17 | CCOc1cc(/C=C2\CCC/C(=C\c3cc(Cl)c(O)c(OCC)c3)C2=O)cc(Cl)c1O | – | 7.04 µM (active)
18 | C/C(=N/NC(N)=S)c1ccc(Br)s1 | 1.12% | –
19 | COc1ccc2oc(-c3ccccc3[N+](=O)[O-])cc(=O)c2c1 | -28% | –
20 | CCCn1nnc(NC(=S)NC(=O)c2ccccc2OC)n1 | 0.308% | –
21 | O=C(Oc1ccc(Cl)c2cccnc12)c1ccco1 | -0.0527% | –
22 | COc1ccc(NC(=O)CN2C(=O)C3(SCC(=O)N3c3ccccc3)c3ccccc32)cc1Cl (stereo not given) | -11.4% | –
23 | CN(C)c1ccccc1-c1cc(NC=O)c2ncc(-c3cccc(C(F)(F)F)c3)n2c1 | – | 15.8 µM (active)
24 | Cc1ccc(NC(=S)Nc2ccccn2)c(C)c1 | 1.92% | –
25 | Nc1c(C(=O)c2ccc(Cl)cc2)sc2nc3c(cc12)CCC3 | – | 23.1 µM (active)
